High-throughput results from PubChem.
NPC1 prom act = qHTS Assay for NPC1 Promoter Activators. actives 2.4% (n = 320,000). Potency, µM (doses to about 9.22 µM), without a hit: at the highest dose activation, usual class: activators. Huh7 NPC1 promoter luciferase reporter, 24 h; note: % of control where 0% means no effect; nearly all actives have a fitted effect of over 60% in size
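Luminescence from an NPC1 promoter-driven luciferase reporter in stably transfected Huh7 cells was measured after 24 h compound treatment at 37 °C, followed by 10 min ambient incubation with luciferase detection reagent.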
FLuc modulator = qHTS profiling assay for firefly luciferase inhibitor/activator using purifed enzyme and Km concentrations of substrates (counterscreen for miR-21 project); AID 588342, 2011; Luciferin 4-monooxygenase (Photinus pyralis), P08659; actives 6.9% (n = 360,000); Potency, µM (highest dose often 57.5 µM), for the others: at the highest dose activity change, negative = inhibition, hits mostly inhibitors; purified FLuc, Km substrates, luminescence inhibition;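 note: plate controls were vehicle for no effect and reference inhibitor for full effect; nearly all actives have a fitted effect of over 55% in size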
Target sequence (P08659 whole entry, looked up): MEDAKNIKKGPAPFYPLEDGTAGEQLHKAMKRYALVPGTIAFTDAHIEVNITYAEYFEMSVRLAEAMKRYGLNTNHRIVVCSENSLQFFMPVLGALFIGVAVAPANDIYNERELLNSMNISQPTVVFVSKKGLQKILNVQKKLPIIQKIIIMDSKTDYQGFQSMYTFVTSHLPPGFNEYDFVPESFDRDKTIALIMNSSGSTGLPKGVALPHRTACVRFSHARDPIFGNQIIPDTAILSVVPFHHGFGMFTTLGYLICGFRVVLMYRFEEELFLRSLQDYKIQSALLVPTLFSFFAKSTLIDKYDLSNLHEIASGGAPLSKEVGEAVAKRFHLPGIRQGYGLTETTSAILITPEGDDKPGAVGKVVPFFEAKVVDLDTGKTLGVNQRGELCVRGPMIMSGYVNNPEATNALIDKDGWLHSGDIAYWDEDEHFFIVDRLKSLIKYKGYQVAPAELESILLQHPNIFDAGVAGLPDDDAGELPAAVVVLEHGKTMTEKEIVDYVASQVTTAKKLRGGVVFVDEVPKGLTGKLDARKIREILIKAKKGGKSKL
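Biochemical qHTS of compounds, final roughly 60 µM downward over six points, against 10 nM purified firefly luciferase using Km concentrations of substrates (10 uM D-luciferin, 10 uM ATP) in Tris acetate pH 7.5 buffer; luminescence output.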
Luc counter = Counterscreen for Luciferase (Kinase-Glo TM) Inhibition. AID 1379, 2008. Kinase-Glo luciferase, ATP luminescence, 8 min. Potency, µM (doses to about 38.3 µM), without a hit: at the top dose activity change, negative = inhibition, hits mostly inhibitors. actives 0.28% (n = 200,000). Luciferin 4-monooxygenase (Photuris pensylvanica), Q27757; note: % is set by controls: 0 for no effect and ±100 for the full control effect; nearly all actives have a fitted effect of over 60% in size
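Kinase-Glo luciferase light output from ATP and luciferin was measured with 10 uM ATP, within the enzyme's linear range. Buffer: 50 mM imidazole pH 7.2, 50 mM KCl, 7 mM MgCl2, 0.01% Tween 20, 0.05% BSA; luminescence read after 8 min at ambient temperature.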
Rab9 prom act = qHTS Assay for Rab9 Promoter Activators | Huh7 Rab9 promoter-luciferase reporter, luminescence, 24 h | Potency, µM (series often up to 9.22 µM), inactives show at the top dose activation, negative = inhibition, most hits filed as activators | actives 2.8% (n = 320,000) | AID 485297, 2010; note: % of control where 0% means no effect; nearly all actives have a fitted effect of over 60% in size
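Huh7 reporter line, Rab9 promoter upstream of luciferase. Compound exposure 24 h at 37 °C in reduced-serum medium with 10% FBS. Read-out: luminescence.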
SMN2 splice up = qHTS Assay for Enhancers of SMN2 Splice Variant Expression; AID 1458, 2008; Potency, µM (doses to about 46.1 µM), inactives show at the top dose activity change, positive = activation, actives largely listed as activators; actives 2.8% (n = 210,000); HEK293 SMN2-luciferase splicing reporter, luminescence, 30-36 h; note: % of control where 0% means no effect; nearly all actives have a fitted effect of over 55% in size
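qHTS luciferase splicing reporter: luminescence rises when SMN2 exon 7 is included in transfected HEK293 cells. Compound exposure lasted 30-36 h at 37C, with 4.5 mM final sodium butyrate as control, followed by a ONE-Glo read.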
ELG1 genotoxic = qHTS screen for small molecules that induce genotoxicity in human embryonic kidney (HEK293T) cells expressing luciferase-tagged ELG1; HEK293T ELG1-luciferase reporter, luminescence, 16 h; actives 1.3% (n = 330,000); Potency, µM (highest dose often 46 µM), without a hit: at the top dose activity change, positive = activation, usual class: activators; AID 504466, 2011; note: % of control where 0% means no effect; nearly all actives have a fitted effect of over 60% in size
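Genotoxic stress is detected as increased luminescence from luciferase-tagged ELG1 in HEK293T cells, measured with ONE-Glo after a 16 hr treatment at 37 °C.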
Numbers without * were called inactive; ? = inconclusive; nt = no result shown; [ ] = another dose, or the depositor's remark. Sampled rows, rich in hits. Any-hit rate of the full collection: about 7.5%. Calls come from the whole dose curve; as a rule, active = well fitted curve in the direction sought with a large enough effect; inconclusive = small, poorly fitted or top-dose-only effect, or another doubt; inactive = no such curve, though single readings can be large; an effect the other way counts as inactive or inconclusive. Potency is the fitted concentration of half-maximal effect.

SMILES	NPC1 prom act	FLuc modulator	Luc counter	Rab9 prom act	SMN2 splice up	ELG1 genotoxic
Cc1ccc(Nc2nc(C(=O)NCc3ccco3)cs2)cc1	11%	24µM*	-4%	-2%	-15%	-3%
CC(C(=O)Nc1ncc([N+](=O)[O-])s1)N1C(=O)c2ccccc2S1(=O)=O (stereo not drawn)	-3%	-1%	nt	1%	nt	2%
O=C1CCC[C@H]1C(=O)Nc1ccc2ccccc2c1	nt	nt	-2%[7.66 µM]	nt	-1%[9.22 µM]	nt
COC(=O)c1ccc(/C(O)=C(\C#N)c2nc3ccccc3s2)cc1	2.8µM*	7.6µM*	nt	3.2µM*	nt	3%
Cc1c(C(=O)/C=C/c2cccs2)oc2ccc(F)cc12	4µM*	0.67µM*	-3%	4µM*	-14%	?
O=C1C(Cl)=C(N2CCOCC2)C(=O)N1CCc1ccccc1	13%	19µM*	-2%	?	13µM*	?
N=c1oc2ccccc2cc1-c1nc(-c2ccccc2)cs1	2%	4.8µM*	-1%	12%	2%	8%
COc1ccc(-c2nonc2NC(=O)c2ccco2)cc1OC	6%	8%	nt	8%	nt	-1%
Cc1ccc(C2=NN(S(C)(=O)=O)C(c3cccs3)C2)cc1 (stereo not drawn)	1.8µM*	19µM*	-18%	3.5µM*	11µM*	?
Cc1cccc2c(N=NC(=O)c3ccc(NS(=O)(=O)c4cccs4)cc3)c(O)[nH]c12	?	0.43µM*	nt	?	nt	14%
Clc1ccc(-c2cc3ccccc3[nH]2)cc1	?	9.5µM*	0%	4µM*	18%	?
Cc1ccc(-c2nc(NCc3ccco3)c3ccccc3n2)cc1	0%	?	-3%	-6%	15%	-1%
CC(C)CN1CCC(=O)N(CCN=[N+]=[N-])CC1	-5%	7%	nt	3%	nt	1%
c1ccc2c(c1)CCN(c1nc3ccccc3n3cnnc13)C2	-1%	?	1%	7%	12%	0%
CC(C)(C)c1ccc(OCCC(=O)OCC(=O)NC2CCCCC2)cc1	1%	17µM*	nt	2%	nt	2%
O=C(Nc1ccc(S(=O)(=O)Nc2ncccn2)cc1)c1nn(Cc2ccccc2)c(=O)c2ccccc12	0%	-1%	nt	0%	nt	-1%
CCOC(=O)c1ccc(NC(=O)CN2C(=O)CSC(C)C2=O)cc1 (stereo not drawn)	-4%	17µM*	2%	-4%	-18%	1%
COc1ccc2oc(=O)c(C(=O)Nc3ccccc3-c3ccccc3)cc2c1	0%	5%	4%	0%	-1%	-6%
COc1ccccc1OCc1cc(C(=O)N2CC3C[C@@H]4CC2C[C@H](C3)C4)no1	4.5µM*	17µM*	nt	3.5µM*	nt	?
Cc1nc2c(C(=O)Nc3ccc(N4CCCC(O)C4)cc3)snc2c(=O)[nH]1 (stereo not drawn)	17%	3µM*	nt	2%	nt	12%
Cc1ccc(S(=O)(=O)N2CCN(S(=O)(=O)c3ccccc3Br)C2=O)cc1	nt	nt	nt	nt	nt	1%
Cc1nn(-c2ccccc2)c(N)c1Sc1cccc([N+](=O)[O-])c1	-2%	-2%	-2%	-5%	-32%	-1%
COc1cc(NC(=O)c2ccnnc2)cc(C(=O)Nc2cccc(C(F)(F)F)c2)c1	0%	19µM*	nt	2%	nt	-2%
COc1ccc(NC(=O)c2cc(C)no2)cc1	22%	?	nt	12%[1.84 µM]	nt	18%
COc1cccc(NC(=O)C2CCN(S(=O)(=O)c3ccc4c(c3)C(C)(C)C(=O)N4C)CC2)c1	0%	-2%	nt	-1%	nt	-5%
SMILES	NPC1 prom act	FLuc modulator	Luc counter	Rab9 prom act	SMN2 splice up	ELG1 genotoxic
CCCOc1ccc2c(c1)C(=NN=C(N)N)c1cc(OCCC)ccc1-2	-5%	?	nt	1%	nt	-4%
CCn1c(SCC(=O)c2ccc(Cl)cc2)nnc1C(C)C	?	19µM*	2%	?	2%	?
C/C(=N\OC(=O)c1ccc(OC(C)C)cc1)c1ccc(C)c(C)c1	1%	13µM*	-3%	13%	-24%	13%
CSc1ccc(/C=C2/C(C)=C(CC(=O)O)c3cc(F)ccc32)cc1	nt	nt	-1%[39.9 µM]	nt	nt	nt
O=C(NC(=S)Nc1cccc(S(=O)(=O)NC2=NCCC2)c1)c1cc(-c2ccco2)nc2ccccc12	-24%	19µM*	nt	-27%	nt	9%
Cc1cnc(NC(=O)Nc2ccccc2)c(C)n1	-6%	6%	nt	-2%	nt	6%
CCOC(=O)N1CCN(C(=O)CS(=O)Cc2nc(-c3ccc(OC)c(OC)c3)oc2C)CC1 (stereo not drawn)	0%	5%	nt	-3%	nt	2%
CC(C)Cc1nnc(NC(=O)C2=COCCO2)s1	?	17µM*	nt	?	nt	?
CN(C)/C=N/NC(=O)c1ccc(Cl)cc1	1%	0%	-3%	-4%	14%	0%
Fc1c(F)c(F)c(N=Cc2ccc3ncccc3c2)c(F)c1F	-4%	6.7µM*	-3%	-2%	-28%	8%
CC1CCCC(C)N1C(=O)CSc1ccc(-c2ccc3c(c2)OCCO3)nn1 (stereo not drawn)	-4%	13µM*	nt	13%	nt	-10%
CC1=C(/C=C/C(=C/C=C/C(C)=C/C(=O)O)c2ccc(C)cc2)C(C)(C)CCC1	nt	nt	4%[39.9 µM]	nt	nt	nt
O=C(CSCSCC(=O)Nc1ccc2c(c1)OCO2)Nc1ccc2c(c1)OCO2	-1%	17µM*	-4%	-4%	-7%	-2%
O=C(CCCCCNC(=O)c1ccccc1Cl)N/N=C/c1ccco1	1%	-11%	0%	-3%	-11%	1%
C/C(=N/NC(=O)c1cnccn1)c1ccncc1	0%	-4%	-1%	16%	2%	4%
CC(=O)Nc1nnc(SCC(=O)Nc2nc(C)cs2)s1	3%	2%	nt	5%	nt	5%
Cc1ccc(CSc2nnc(SCC(=O)N/N=C/c3c[nH]c4ccccc34)s2)cc1	0%	?	1%	14%	-40%	?
COc1cc(C(=O)NCC(c2ccc3c(c2)OCO3)N2CCN(C)CC2)cc(OC)c1OC (stereo not drawn)	nt	1%	nt	nt	nt	nt
CCC(C)(O)c1[nH]c2ccc(C(=O)OC)cc2c1C (stereo not drawn)	24%	21µM*	nt	29%	nt	19%
Cc1ccsc1C(=O)OCC(=O)N1CCc2ccccc2C1	2.8µM*	8.5µM*	1%	0.79µM*	25µM*	?
CCCCNC(=O)c1nn2c(C(F)(F)F)cc(-c3ccc(OC)cc3)nc2c1Br	-6%	1%	nt	6%	nt	-1%
O=C1C(C2=C(O)c3ccccc3C2=O)=Nc2ccccc21	-19%	1.9µM*	11µM*	-28%	-11%	-3%
COc1ccc(N(C(=O)c2ccc(S(=O)(=O)N3CCCC3)cc2)C2C=CS(=O)(=O)C2)cc1 (stereo not drawn)	-8%	8%	nt	0%	nt	1%
COCCn1c(NCc2ccco2)nc2c1c(=O)[nH]c(=O)n2C	-2%	-2%	2%	11%	nt	3%
